In paper PMC7819943, “Rice protein-binding microarrays: a tool to detect cis-acting elements near promoter regions in rice”:
Whole data set: some 39,000 sequences, median “fluorescence intensity (a.u.)” near 4,300, cut for the highest 2% near 39,000. The sample holds the highest values, similar sequences and a random draw of the others, so the mix is not that of the screen.

The sequences below were run against T1, OsSMF1 (Oryza sativa, UniProt Q6ZLB0 1-436) (assay: protein-binding microarray (RPBM); PBS, 2% BSA, 51.3 ng/ul salmon testes DNA, 50 uM zinc acetate, 200 nM TF, 25 C, 1 h; high values mean tight binding). Conditions: protein: recombinant; tags: N-terminal polyhistidine and DsRed monomer fusion (pET32a); chain copies: 2; label: CyDye5-dUTP incorporated in the synthesized complementary strand; 3' TTTTT single-stranded linker to array surface; dsDNA, one strand shown.
T1 sequence: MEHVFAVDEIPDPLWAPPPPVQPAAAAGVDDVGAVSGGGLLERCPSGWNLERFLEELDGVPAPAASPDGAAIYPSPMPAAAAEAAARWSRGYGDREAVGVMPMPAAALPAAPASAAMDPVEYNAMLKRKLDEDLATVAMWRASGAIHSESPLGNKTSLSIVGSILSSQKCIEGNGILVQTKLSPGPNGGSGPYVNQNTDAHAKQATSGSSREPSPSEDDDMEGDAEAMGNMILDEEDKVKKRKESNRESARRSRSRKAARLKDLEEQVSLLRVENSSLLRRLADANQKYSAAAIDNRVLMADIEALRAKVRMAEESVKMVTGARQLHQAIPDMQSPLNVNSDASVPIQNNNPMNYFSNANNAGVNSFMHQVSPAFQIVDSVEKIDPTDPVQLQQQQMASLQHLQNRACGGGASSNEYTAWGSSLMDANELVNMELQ
In short: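 Using Ni–NTA, transcription factors fused N-terminally to polyhistidine and DsRed were purified after expression in E. coli BL21-CodonPlus. These were incubated at 200 nM with a blocked, double-stranded custom Agilent array for 1 h at 25 °C in a buffer containing 50 µM zinc acetate, and the array was washed. The binding signal is per-feature fluorescence intensity (arbitrary units) on an Axon 4000B scanner.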

Which binding signal does the source give for “CTAGAATGAGTGTTATGGCAGAGTGGTAGATGCTTGAAAACGGAGTCACCTAGTGCAG” here?
Its binding signal is 29600 fluorescence intensity (a.u.).

For “GCGCGCGCCACCGCACCCGCGACGCCGACGTGTTCATGACCGGAGTCACCTAGTGCAG”, which binding signal is on record?
The binding signal was 5890 fluorescence intensity (a.u.).

For “AGTGGTGGAGAAGGAGAGGAGAGGCAGAGAGAATGAGGAGCGGAGTCACCTAGTGCAG”, which binding signal is on record?
Its binding signal is 3240 fluorescence intensity (a.u.).

For “TAAAACAAGTCATAATAAAATAAATAGTAATTAAAATTCTCGGAGTCACCTAGTGCAG”, which binding signal is on record?
The binding signal was 29200 fluorescence intensity (a.u.).

For “AGTTCCTAATATTTCTCAATGTATATATGTACTCATTCCTCGGAGTCACCTAGTGCAG”, which binding signal is on record?
The binding signal was 3800 fluorescence intensity (a.u.).

Which binding signal does the source give for “CTCCATCTCGCAGTCGCAGTGCCAGCTAAGGCCTTGTACACGGAGTCACCTAGTGCAG” here?
Its binding signal is 3240 fluorescence intensity (a.u.).

How did the binding signal turn out when “AAATTTTAATACGTGTAGCATTGCTCCCGGTAATGTATTTCGGAGTCACCTAGTGCAG” was run?
The binding signal was 3700 fluorescence intensity (a.u.).

“GAGCGCTGCGTGCGCGCGCGTCCGCGGCCACGCCATCCGCCGGAGTCACCTAGTGCAG” was tested. Which binding signal did it give?
Its binding signal is 4600 fluorescence intensity (a.u.).

Which binding signal does the source give for “AAGCTAACTTGTGTTGCCTACACAAGTACTAAAATGGCATCGGAGTCACCTAGTGCAG” here?
Its binding signal is 63600 fluorescence intensity (a.u.).

“CAATAGACTTCAAGGAAGCATACCAATACCAGTAACCACACGGAGTCACCTAGTGCAG” was tested. Which binding signal did it give?
The binding signal was 40800 fluorescence intensity (a.u.).

Which binding signal does the source give for “GACTTGATTACCACGCGTATACTATATAGGACAAAATTGCCGGAGTCACCTAGTGCAG” here?
The binding signal was 3190 fluorescence intensity (a.u.).

For “TACTGCATGCGCAAAGAGTTAATCCGTGGGGCTCGTGGGACGGAGTCACCTAGTGCAG”, which binding signal is on record?
Its binding signal is 45300 fluorescence intensity (a.u.).

For “ATCGTCGCGGGGCCGCCGACGGCGCGCGGTGTGGCCGACGCGGAGTCACCTAGTGCAG”, which binding signal is on record?
The binding signal was 6480 fluorescence intensity (a.u.).

For “TGGCGCGACTGCTCGGGTCACCATAAATACGGGTAGGTGGCGGAGTCACCTAGTGCAG”, which binding signal is on record?
Its binding signal is 3940 fluorescence intensity (a.u.).

Which binding signal does the source give for “GTAGAAAGCAGGGATAAAGTATTGGTGGAGATGTCACGCCCGGAGTCACCTAGTGCAG” here?
Its binding signal is 3560 fluorescence intensity (a.u.).

“TGGTAACTAAACTGCCATGTCAGGGACAGATCGACCAGTGCGGAGTCACCTAGTGCAG” was tested. Which binding signal did it give?
The binding signal was 5160 fluorescence intensity (a.u.).

For “ATTTAATAACTTCTATGGACAATATGTGCCCTGAAACTACCGGAGTCACCTAGTGCAG”, which binding signal is on record?
Its binding signal is 48800 fluorescence intensity (a.u.).

“CCTAATTAATCCATAATTATCAAAAGTTTACTGTAGCATCCGGAGTCACCTAGTGCAG” was tested. Which binding signal did it give?
Its binding signal is 27800 fluorescence intensity (a.u.).

“AACATGATTTAACAGGTAACAGTCGCCCATGCCATTCTTGCGGAGTCACCTAGTGCAG” was tested. Which binding signal did it give?
Its binding signal is 3350 fluorescence intensity (a.u.).

With “CTATTGTATGAATTGGCTATAGATGATTTGGAGGCAGTAGCGGAGTCACCTAGTGCAG” as the sequence, how does the binding signal read?
Its binding signal is 3800 fluorescence intensity (a.u.).

For “CAGGGGCATTTCCGTAAACTCCCACGTGGCACAGATACGGCGGAGTCACCTAGTGCAG”, which binding signal is on record?
Its binding signal is 13200 fluorescence intensity (a.u.).

For “CAAATACTAAATGATTTCAAATGAAAACGTCATCAACAACCGGAGTCACCTAGTGCAG”, which binding signal is on record?
Its binding signal is 3560 fluorescence intensity (a.u.).

“GGAAGGCGACGCGTTACTGTGCACGATGCGGACCTCGAAACGGAGTCACCTAGTGCAG” was tested. Which binding signal did it give?
Its binding signal is 60400 fluorescence intensity (a.u.).

With “ACAAAATTTATTTCCAGGTGGCGTCTCCTCATTGGCCAGCCGGAGTCACCTAGTGCAG” as the sequence, how does the binding signal read?
Its binding signal is 4370 fluorescence intensity (a.u.).

Which binding signal does the source give for “TTCGTCATAGTGTGGAACGACACATCATGAAGATTAGAGACGGAGTCACCTAGTGCAG” here?
Its binding signal is 3630 fluorescence intensity (a.u.).

For “ATATTCCACCAAGCAAAAGCCACATCATGCTGTGCTGTGCCGGAGTCACCTAGTGCAG”, which binding signal is on record?
The binding signal was 6050 fluorescence intensity (a.u.).

For “CCTGCAGCCAGGTCCTCGTATCATAGATGACGACGACTTCCGGAGTCACCTAGTGCAG”, which binding signal is on record?
The binding signal was 4660 fluorescence intensity (a.u.).

Which binding signal does the source give for “AGTTGAGCTCCTTGTCATTGATGAAGCTGCTGCTATTCCACGGAGTCACCTAGTGCAG” here?
Its binding signal is 3740 fluorescence intensity (a.u.).

For “TACTCTGCCAATCTAAATTAATGATGTATGATATGGTCTCCGGAGTCACCTAGTGCAG”, which binding signal is on record?
Its binding signal is 4340 fluorescence intensity (a.u.).

How did the binding signal turn out when “TTTTCGGATCAAATTGCCACGTAAGCGCCACGTCAGATGACGGAGTCACCTAGTGCAG” was run?
Its binding signal is 16000 fluorescence intensity (a.u.).

“GCGCCGCCAGCCGCTACAGGTCAGCGGCAACAGCAGGTTCCGGAGTCACCTAGTGCAG” was tested. Which binding signal did it give?
The binding signal was 29200 fluorescence intensity (a.u.).

How did the binding signal turn out when “ACTAAGCTGCCACGTGGATGCCACGTCAGCGAAAACCACCCGGAGTCACCTAGTGCAG” was run?
The binding signal was 61800 fluorescence intensity (a.u.).

How did the binding signal turn out when “GCGGCGGTGTCTCGCGCCGCCAGCCTACAAATGGGGAGAGCGGAGTCACCTAGTGCAG” was run?
The binding signal was 40300 fluorescence intensity (a.u.).

Which binding signal does the source give for “ACATTACCAAATTTTAACAATGCCAAAATTTTGGTAAGGTCGGAGTCACCTAGTGCAG” here?
The binding signal was 3450 fluorescence intensity (a.u.).

“GATTAATTGATTTATTTCTTTCTGCTTTACCCGGTCGCCACGGAGTCACCTAGTGCAG” was tested. Which binding signal did it give?
The binding signal was 19200 fluorescence intensity (a.u.).

“TGAATCTATACACTCTTCTATTCAGATTCGTTGTACTATGCGGAGTCACCTAGTGCAG” was tested. Which binding signal did it give?
The binding signal was 3870 fluorescence intensity (a.u.).

With “TCCCTCCCTCCGCCGCGCCACGCCCACCCACGCATCCATCCGGAGTCACCTAGTGCAG” as the sequence, how does the binding signal read?
The binding signal was 4110 fluorescence intensity (a.u.).

Which binding signal does the source give for “GGTCTGGCGATGGAGCCTCCCGCCGGAGACGCCGCGCCGTCGGAGTCACCTAGTGCAG” here?
The binding signal was 3540 fluorescence intensity (a.u.).

Which binding signal does the source give for “GCATGCAGGGCATGGCGAGACGGTGACGTGCTCCAAGGCGCGGAGTCACCTAGTGCAG” here?
The binding signal was 4760 fluorescence intensity (a.u.).

How did the binding signal turn out when “GTTTTGGAGGGCGGTTTTGCTGACGTGGCGCTGACATGGCCGGAGTCACCTAGTGCAG” was run?
Its binding signal is 32800 fluorescence intensity (a.u.).

For “AACCGAATCCAATCGAGCTCAGGACGAGGCGGAGGAGGAGCGGAGTCACCTAGTGCAG”, which binding signal is on record?
The binding signal was 42900 fluorescence intensity (a.u.).

Which binding signal does the source give for “ATGTCAAGACAACAACAGTTGTAAATGTGATCTGGACATACGGAGTCACCTAGTGCAG” here?
Its binding signal is 3540 fluorescence intensity (a.u.).

“TTGGATGTTTGCCGTGGACAAGTGCTAACTGTCAAAACCCCGGAGTCACCTAGTGCAG” was tested. Which binding signal did it give?
Its binding signal is 34900 fluorescence intensity (a.u.).

How did the binding signal turn out when “TCATCTGGTACAAAATATATAGGACATCAATCATGGGGAACGGAGTCACCTAGTGCAG” was run?
Its binding signal is 26200 fluorescence intensity (a.u.).

How did the binding signal turn out when “GCAGTTTGTCTCATGTGCTGCTGACTAGATATTGATCATACGGAGTCACCTAGTGCAG” was run?
The binding signal was 11400 fluorescence intensity (a.u.).

How did the binding signal turn out when “AGAAAAGGAGGAAAAGAATTTCCCTGGGATTTAAAATATTCGGAGTCACCTAGTGCAG” was run?
Its binding signal is 26300 fluorescence intensity (a.u.).

“GTACTCCGTACTAGTAGTGGCACTCAATGTTCGGTATCTGCGGAGTCACCTAGTGCAG” was tested. Which binding signal did it give?
Its binding signal is 50200 fluorescence intensity (a.u.).
